From PubChem BioAssay
GALC G270D up – A Novel Cell-Based Assay to Identify Small Molecules for B -Galactocerebrosidase; 145M-Twi-hGALC-G270D cells (Twitcher mouse brain line with human GALC G270D), HMU-beta-Gal fluorescence, 48 h; Potency, µM (titrated, usually from 57.5 µM), actives largely listed as activators; 45,000 compounds, 0.1% hits; note: nearly all actives have a fitted effect of over 65% in size
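Live 145M-Twi cells (Twitcher mouse brain-derived, GALC-null) stably expressing human GALC-G270D, with a wild-type GALC line, were compound-treated. Residual GALC activity was then read as fluorescence from 0.1 mM final HMU-β-gal at pH 5.2; higher signal means activation.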
DRV1 agonist – qHTS for Agonists of Human Resolvin D1 Receptor DRV1. activation, % at 76.9 µM. CHO-K1 GPR32 beta-arrestin PathHunter luminescence, 90 min; zero percent set by DMSO-only wells. 48,000 compounds, 2.5% hits;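 active = activation of at least 60% and not above a set upper limit, about 1 call in 100 departs from these limits; inconclusive = activation of 40% to 60%, or above that upper limit; inactive = activation under 40%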
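PathHunter enzyme-fragment complementation, CHO-K1 GPR32 stable line; 2,500 cells/well, overnight attach; cpd 90 min 37 °C 5% CO2; detection reagent 1 h RT; chemiluminescence. DMSO = EC0.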
NTMT1 inhibitor – Primary qHTS for Inhibitors of N-terminal methyltransferase 1 (NTMT1): MTaseGlo Assay. 59,000 compounds, 2.5% hits. N-terminal Xaa-Pro-Lys N-methyltransferase 1 (Homo sapiens), Q9BV86. AID 1645870, 2021. NTMT1 MTase-Glo SAH luminescence, purified enzyme. Potency, µM (top dose mostly 114 µM), actives largely listed as inhibitors; note: nearly all actives have a fitted effect of over 65% in size
FH mod – Identification of activators of human fumarate hydratase by quantitative high-throughput screening | Potency, µM (titrated, usually from 79.9 µM), actives largely listed as inhibitors | AID 1347055, 2019 | FH coupled MDH/diaphorase resazurin fluorescence, 15 min | 54,000 compounds, 0.22% hits; note: the screen sought activators but most active calls are inhibition curves; nearly all actives have a fitted effect of over 45% in size
Target sequence (P07954 whole entry, looked up): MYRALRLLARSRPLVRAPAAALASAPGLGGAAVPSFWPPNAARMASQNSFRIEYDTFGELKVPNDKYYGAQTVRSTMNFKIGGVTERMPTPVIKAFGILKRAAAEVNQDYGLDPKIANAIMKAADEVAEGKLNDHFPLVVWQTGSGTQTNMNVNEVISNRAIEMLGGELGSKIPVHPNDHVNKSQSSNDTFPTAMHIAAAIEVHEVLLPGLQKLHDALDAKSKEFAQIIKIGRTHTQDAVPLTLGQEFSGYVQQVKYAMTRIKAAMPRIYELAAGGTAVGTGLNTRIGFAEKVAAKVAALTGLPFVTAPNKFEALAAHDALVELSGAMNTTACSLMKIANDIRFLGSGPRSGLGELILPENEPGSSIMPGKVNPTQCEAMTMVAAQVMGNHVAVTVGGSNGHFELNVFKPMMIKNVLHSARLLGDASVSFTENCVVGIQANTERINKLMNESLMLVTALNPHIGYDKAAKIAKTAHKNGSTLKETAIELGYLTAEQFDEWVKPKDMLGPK
p53null 32C kill – qHTS Screen for Compounds that Selectively Target Cancer Cells with p53 Mutations: Cytotoxicity of p53 Null Cells at the Permissive Temperature | H1299-neo p53 null cells, ATP luminescence, 24 h, 32C | 55,000 compounds, 0.62% hits | Potency, µM (titrated, usually from 46.1 µM), most hits filed as cytotoxic; note: nearly all actives have a fitted effect of over 55% in size
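Luminescent ATP readout gave cell viability of p53-null H1299-neo cells after a 24 h compound exposure at the permissive 32C. Titrations ran up to 46 uM, and AC50s were fitted with the standard Hill equation.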
p53null 39C tox – qHTS Screen for Compounds that Selectively Target Cancer Cells with p53 Mutations: Cytotoxicity of p53 Null Cells at the Nonpermissive Temperature. Potency, µM (doses to about 46.1 µM), hits mostly cytotoxic. 55,000 compounds, 0.97% hits. H1299 p53-null (neo) cells, 39C, ATPlite viability, 24 h; note: nearly all actives have a fitted effect of over 50% in size
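ATP-luminescence viability readout (ATPlite, 20 min RT) after 24 hr compound treatment at 39C of H1299-neo or H1299-p53A138V cells; titration up to 46 uM; normalized to DMSO and 100 uM tamoxifen; Hill-fit AC50.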
HSD17B4 inh – Extended Characterization of HPGD Inhibitors: Counterscreen Against HSD17b4. AID 743187, 2013. purified HSD17B4, estradiol/NAD+, NADH fluorescence. 230 compounds, 10% hits. Potency, µM (series often up to 57.1 µM), most hits filed as inhibitors. shares compounds with NTMT1 inhibitor
ALDH1A1 inh – Extended Characterization of HPGD Inhibitors: Counterscreen Against ALDH1A1; shares compounds with NTMT1 inhibitor; recombinant ALDH1A1, NADH fluorescence, propionaldehyde/NAD+; Potency, µM (top dose mostly 57.1 µM), hits mostly inhibitors; 230 compounds, 93% hits; AID 743195, 2013
NNMT inh – Counterscreen qHTS for Inhibitors of N-terminal methyltransferase 1 (NTMT1): NNMT MTaseGlo assay | Potency, µM (titrated, usually from 57.1 µM), actives largely listed as inhibitors | 120 compounds, 10% hits | NNMT MTase-Glo luminescence, SAH detection | shares compounds with NTMT1 inhibitor
Each line names hits and unclear results; the compound was inactive in the other large screens (follow-up assays come after a bar, where shown). Rows were chosen to be rich in hits. Some 3.9% of all compounds tested hit in one or more screens of this group. Unless noted, calls come from the whole dose curve; as a rule, active = well fitted curve in the direction sought with a large enough effect; inconclusive = small, poorly fitted or top-dose-only effect, or another doubt; inactive = no such curve, though single readings can be large; an effect the other way counts as inactive or inconclusive.

Cc1cc(N2CCOCC2)cc2[nH]c(-c3c(NC[C@@H](O)c4cccc(Cl)c4)cc[nH]c3=O)nc12	NTMT1 inhibitor inconclusive, FH mod inconclusive (no result: GALC G270D up, DRV1 agonist, p53null 32C kill, p53null 39C tox) | NNMT inh inconclusive
Clc1ccc(CSc2nc3ncc(Br)cc3[nH]2)cc1	none (no result: GALC G270D up, DRV1 agonist, FH mod, p53null 32C kill, p53null 39C tox)
Cc1ccc(-n2c(C)cc(-c3nnc4n3CCCCC4)c2C)cc1	none (no result: GALC G270D up, DRV1 agonist, FH mod, p53null 32C kill, p53null 39C tox) | HSD17B4 inh inactive | ALDH1A1 inh inconclusive
CCCN(CCC)CCNC(=O)c1cc(-c2ccc(Br)s2)nc2ccccc12	none
CC(C)(NS(=O)(=O)c1ccc(Oc2ccc(F)cc2)cc1)C(=O)NO	none (no result: GALC G270D up, DRV1 agonist, NTMT1 inhibitor, p53null 32C kill, p53null 39C tox)
CC1=C(c2ccc(Cl)cc2)S(=O)(=O)N=C1N1CCC(C(=O)NCCc2ccco2)CC1	none
CCCCCC(=O)N1CCC[C@H]1C(=O)N[C@@H](Cc1ccc(O)cc1)C(=O)OC	none (no result: GALC G270D up, DRV1 agonist, p53null 32C kill, p53null 39C tox)
CCCNc1ccc2ncc(-c3ccc4[nH]ncc4c3)n2n1	NTMT1 inhibitor 28µM (no result: GALC G270D up, DRV1 agonist, p53null 32C kill, p53null 39C tox) | NNMT inh 14µM
Cc1cc(-c2nnc3n2CCCCC3)c(C)n1-c1cccc(C(F)(F)F)c1	none (no result: GALC G270D up, DRV1 agonist, FH mod, p53null 32C kill, p53null 39C tox) | HSD17B4 inh inactive | ALDH1A1 inh inconclusive
